Experimental data from PubChem BioAssay AID1159580 (chemical genetic matrix, 2015).
Where “and” joins values, the source holds several entries; their conditions need not be identical. Equal values may be shown once. Out of some 5,500 compounds screened, about 2,000 (36%) were called active. Inconclusive results (about 18%) are left out. Cut-off read from the data, not from the text of the source: active = normalized growth mostly below about 0.91 (no sharp cut-off); inconclusive = no clear call, values can overlap the other calls; inactive = mostly above about 0.92. The list shows a part of the results.

Experiment: chemical genetic growth profiling, strain panel (AID 1159580);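 note: tested at 20 µM; growth read once vehicle control cultures reached saturation at 30 °C; 1 = growth at the plate median or of vehicle wells; lower values mean less growth of the strain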
Conditions: S. cerevisiae deletion strains, growth OD

Measured: normalized growth

CC1=C(/C=C/C(C)=C/C=C/C(C)=C/CO)C(C)(C)CCC1
inactive: locus YAL013W, strain DEP1, hits give low values 1 | locus YAL021C, strain ccr4, hits give low values 1.05 | locus YAL026C, strain drs2, hits give low values 1.03 | locus YAL030W, strain snc1, hits give low values 0.995 | locus YBL061C, strain skt5, hits give low values 1.02 | locus YBR009C, strain hhf1, hits give low values 0.961 | locus YBR021W, strain FUR4, hits give low values 1.01 | locus YBR023C, strain chs3, hits give low values 1.01 | locus YBR171W, strain sec66, hits give low values 1.01 | locus YBR229C, strain ROT2, hits give low values 0.969 | locus YBR231C, strain swc5, hits give low values 0.983 | locus YBR279W, strain paf1, hits give low values 1 | locus YCL011C, strain gbp2, hits give low values 1.04 | locus YCL016C, strain dcc1, hits give low values 1.04 | locus YCL029C, strain bik1, hits give low values 1 | locus YCL061C, strain MRC1, hits give low values 1.01 | locus YCL069W, strain vba3, hits give low values 1.01 | locus YCR088W, strain abp1, hits give low values 1.03 | locus YDL005C, strain med2, hits give low values 1.02 | locus YDL035C, strain GPR1, hits give low values 0.982 | locus YDL040C, strain nat1, hits give low values 0.998 | locus YDL074C, strain BRE1, hits give low values 0.938 | locus YDL101C, strain DUN1, hits give low values 0.977 | locus YDL134C, strain PPH21, hits give low values 1.02 | locus YDL185W, strain tfp1, hits give low values 0.997 | locus YDL192W, strain arf1, hits give low values 1 | locus YDR001C, strain nth1, hits give low values 1.01 | locus YDR069C, strain doa4, hits give low values 1.04 | locus YDR101C, strain arx1, hits give low values 0.993 | locus YDR137W, strain rgp1, hits give low values 1.03 | locus YDR150W, strain NUM1, hits give low values 1 | locus YDR159W, strain sac3, hits give low values 0.968 | locus YDR162C, strain NBP2, hits give low values 0.993 | locus YDR195W, strain ref2 0.988 | locus YDR297W, strain sur2, hits give low values 1 | locus YDR318W, strain mcm21, hits give low values 1 | locus YDR334W, strain swr1, hits give low values 1.02 | locus YDR335W, strain msn5, hits give low values 1.02 | locus YDR388W, hits give low values 1 | locus YDR392W, strain spt3, hits give low values 0.965 | locus YDR502C, strain sam2, hits give low values 1 | locus YEL003W, strain gim4, hits give low values 1 | locus YEL037C, strain rad23, hits give low values 1 | locus YEL061C, strain CIN8 (second series), hits give low values 1.01 | locus YEL061C, strain CIN8, hits give low values 0.992 | locus YER015W, strain faa2, hits give low values 1.01 | locus YER016W, strain bim1, hits give low values 1.06 | locus YER110C, hits give low values 0.999 | locus YER111C, strain swi4, hits give low values 1 | locus YER155C, strain BEM2 (second series), hits give low values 1.07 | locus YER155C, strain BEM2, hits give low values 1.01 | locus YER167W, strain BCK2, hits give low values 1 | locus YFR010W, strain ubp6, hits give low values 0.988 | locus YGL078C, strain dbp3, hits give low values 1.01 | locus YGL086W, strain mad1, hits give low values 0.983 | locus YGL167C, strain pmr1, hits give low values 1.01 | locus YGL173C, strain kem1, hits give low values 0.971 | locus YGL227W, strain vid30, hits give low values 1 | locus YGL240W, strain doc1, hits give low values 1.01 | locus YGL248W, strain PDE1, hits give low values 0.965 | locus YGL253W, strain hxk2, hits give low values 0.993 | locus YGR078C, strain PAC10, hits give low values 0.967 | locus YGR135W, strain pre9, hits give low values 1 | locus YGR252W, strain gcn5, hits give low values 0.985 | locus YHR013C, strain ard1, hits give low values 1.04 | locus YHR027C, strain rpn1, hits give low values 1.01 | locus YHR030C, strain SLT2, hits give low values 1.01 and 0.999 | locus YHR079C, strain IRE1 (second series), hits give low values 1.01 | locus YHR079C, strain IRE1, hits give low values 1.04 | locus YHR094C, strain hxt1, hits give low values 1.01 | locus YHR129C, strain ARP1, hits give low values 1.01 | locus YHR142W, strain chs7, hits give low values 1 | locus YHR200W, strain rpn10, hits give low values 1 | locus YIL066C, strain RNR3, hits give low values 0.964 | locus YIL073C, strain SPO22, hits give low values 1.01 | locus YIL125W, strain kgd1, hits give low values 0.995 | locus YIR030C, strain dcg1, hits give low values 0.998 | locus YJL092W, strain hpr5, hits give low values 1 | locus YJL095W, strain BCK1 (second series), hits give low values 1 | locus YJL095W, strain BCK1, hits give low values 0.924 and 1.01 | locus YJL115W, strain asf1, hits give low values 1.01 | locus YJL129C, strain trk1, hits give low values 0.985 | locus YJL134W, strain LCB3, hits give low values 1.01 | locus YJL154C, strain vps35, hits give low values 1.02 | locus YJL164C, strain tpk1, hits give low values 0.993 | locus YJL166W, strain qcr8, hits give low values 0.967 | locus YJL168C, strain set2, hits give low values 0.997 | locus YJL187C, strain SWE1 (second series), hits give low values 0.96
